Test results from PubChem BioAssay (Tox21).
“And” between values parts separate entries of the source, which are not always exact repeats. Equal entries are not always repeated. Inconclusive results are not listed. A call without a number means that no potency is given here. More than one record can exist for a structure, and the calls need not agree. The source made the active and inactive calls. The call rests on the fitted dose curve; in most records, active means well fitted curve in the direction sought with a large enough effect in the repeat runs; inconclusive means weak or mixed curves; inactive means no such curve, though single readings can be large; an effect the other way counts as inactive or inconclusive.

Tests used:
[1] = A CellTox Green Cytotoxicity Assay to monitor cytotoxicity in HEK293 cells - 40 hour (AID 1224871); details: CellTox Green fluorescence; series mostly up to 76.8 µM; further: nearly all actives have a fitted effect of over 45% in size
Procedure, shortened: (§1)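 Cytotoxicity was tracked continuously in HEK293 cells by a DNA-binding dye excluded from viable cells. Compounds were transferred in DMSO 5 h after seeding; fluorescence was recorded at intervals up to 40 h.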

[2] = qHTS RealTime-Glo MT Cell Viability Assay in HEK293 cells - 16 hour (AID 1224872); details: RealTime-Glo luminescence; series mostly up to 76.8 µM; further: nearly all actives have a fitted effect of over 50% in size
Procedure, shortened: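 Quantitative high-throughput screen of the Tox21 10K library in HEK293: cells and RealTime-Glo reagents plated together, compound added at 5 h, luminescence monitored through 40 h at 37 C.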

[3] = qHTS RealTime-Glo MT Cell Viability Assay in HepG2 cells - 8 hour (AID 1224873); details: RealTime-Glo luminescence; series mostly up to 76.8 µM; further: nearly all actives have a fitted effect of over 55% in size
Procedure, shortened: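 HepG2 cells mixed with RealTime-Glo MT reagents (NanoLuc plus cell-permeant prosubstrate) were seeded at 600 cells/well, incubated 5 h at 37 C/5% CO2, then pinned with compounds in DMSO; nonlytic luminescence tracked viability during 40 h treatment.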

[4] = qHTS RealTime-Glo MT Cell Viability Assay in HEK293 cells - 40 hour (AID 1224874); details: RealTime-Glo luminescence; max response: stronger effect = lower value; further: nearly all actives have a fitted effect of over 50% in size
Procedure, shortened: (§2)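 Nonlytic bioluminescent viability monitoring. HEK293 at 600 cells/well with reagent; 5 h settle; compound transfer by pintool; plates held at 37 C and read at set time points.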

[5] = A CellTox Green Cytotoxicity Assay to monitor cytotoxicity in HEK293 cells - 24 hour (AID 1224875); details: CellTox Green fluorescence; series mostly up to 76.8 µM; further: nearly all actives have a fitted effect of over 45% in size
Procedure, shortened: as §1

[6] = A CellTox Green Cytotoxicity Assay to monitor cytotoxicity in HepG2 cells - 16 hour (AID 1224876); details: CellTox Green fluorescence; series mostly up to 76.8 µM; further: nearly all actives have a fitted effect of over 45% in size
Procedure, shortened: (§3)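 Real-time, homogeneous cytotoxicity readout: dead-cell DNA staining by CellTox Green in HepG2 monolayers, fluorescence measured at timed intervals up to 40 h of continuous compound exposure.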

[7] = qHTS RealTime-Glo MT Cell Viability Assay in HepG2 cells - 32 hour (AID 1224877); details: RealTime-Glo luminescence; series mostly up to 76.8 µM; further: nearly all actives have a fitted effect of over 55% in size
Procedure, shortened: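 Compound treatment began 5 h after plating HepG2 cells (600/well) with NanoLuc luciferase and prosubstrate. Plates stayed at 37 C for 40 h; luminescence was captured at six time points, 0 h through 40 h.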

[8] = A CellTox Green Cytotoxicity Assay to monitor cytotoxicity in HepG2 cells - 24 hour (AID 1224878); details: CellTox Green fluorescence; series mostly up to 76.8 µM; further: nearly all actives have a fitted effect of over 45% in size
Procedure, shortened: as §3

[9] = A CellTox Green Cytotoxicity Assay to monitor cytotoxicity in HepG2 cells - 40 hour (AID 1224879); details: CellTox Green fluorescence; series mostly up to 76.8 µM; further: nearly all actives have a fitted effect of over 40% in size
Procedure, shortened: as §3

[10] = qHTS RealTime-Glo MT Cell Viability Assay in HEK293 cells - 0 hour (AID 1224880); details: RealTime-Glo luminescence; series mostly up to 76.8 µM; further: nearly all actives have a fitted effect of over 45% in size
Procedure, shortened: as §2
Potency means the concentration at half of the fitted maximal effect.

| Structure (SMILES) | Potency [1] | Potency [2] | Potency [3] | max response [4] | Potency [5] | Potency [6] | Potency [7] | Potency [8] | Potency [9] | Potency [10] | Potency [4] |
| --- | --- | --- | --- | --- | --- | --- | --- | --- | --- | --- | --- |
| O=Cc1ccc(Cl)cc1 | inactive | inactive | inactive | -1.8% (inactive) | inactive | inactive | inactive | inactive | inactive | inactive |  |
| CCOc1ccccc1C(N)=O | inactive | inactive | inactive |  | inactive | inactive | inactive | inactive | inactive |  |  |
| CC(=O)OCCOCCOCCOC(C)=O | inactive | inactive | inactive | 7.9% (inactive) and 19.2% (inactive) | inactive | inactive | inactive | inactive | inactive | inactive |  |
| CNC1(C)C2CCC(C2)C1(C)C (configuration not stated) | inactive | inactive | inactive | -3.74% (inactive) | inactive |  | inactive |  |  | inactive |  |
| CCCCCCCCCCCCCC[P+](CCCC)(CCCC)CCCC | 13.7 µM (active) and 17.4 µM (active) | 5.46 µM (active) and 549 nM (active) | 38.7 µM (active) and 17.4 µM (active) |  | 12.2 µM (active) and 17.4 µM (active) | 21.8 µM (active) and 19.5 µM (active) | 21.8 µM (active) and 12.3 µM (active) | 21.8 µM (active) and 15.5 µM (active) | 19.4 µM (active) and 17.4 µM (active) | inactive | 137 nM (active) and 174 nM (active) |
| CC(C)CCOC(=O)c1ccc(N(C)C)cc1 | inactive | inactive | inactive | 3.04% (inactive) | inactive | inactive | inactive | inactive | 1.9 µM (active) | inactive |  |
| CC1COC(=O)O1 (configuration not stated) | inactive | inactive | inactive | 9.29% (inactive) and -24.4% (inactive) | inactive | inactive and 38.9 µM (active) | inactive | inactive and 43.6 µM (active) | inactive and 43.6 µM (active) | inactive |  |
| CCN(CC)C(=O)Nc1ccc(OCC(O)CNC(C)(C)C)c(C(C)=O)c1 (configuration not stated) | inactive | inactive | inactive | 1.66% (inactive) | inactive | inactive | inactive | inactive | inactive | inactive |  |
| CCCC(=O)c1ccccc1 | inactive | inactive | inactive | 2.03% (inactive) | inactive | inactive | inactive | inactive | inactive | inactive |  |
| Cc1c(O)cccc1C(=O)N[C@@H](CSc1ccccc1)[C@H](O)CN1C[C@H]2CCCC[C@H]2C[C@H]1C(=O)NC(C)(C)C | inactive |  | inactive |  | inactive | inactive | inactive | inactive | 42.5 µM (active) and 10.7 µM (active) |  | 13.4 µM (active) |
| Oc1c(Cl)cc(Cl)c(Cl)c1Cc1c(O)c(Cl)cc(Cl)c1Cl | 48.9 µM (active) and 49 µM (active) and inactive | inactive | inactive |  |  | inactive and 43.6 µM (active) | inactive and 21.9 µM (active) | inactive and 38.9 µM (active) | 21.8 µM (active) and 38.9 µM (active) | inactive |  |
| CC(=O)N[C@@H](CS)C(=O)O | inactive | inactive | inactive |  | inactive | inactive | inactive | inactive | inactive | inactive |  |
| Nc1ccc2cc3ccccc3cc2c1 | inactive | inactive | inactive |  | inactive | inactive | inactive | inactive | inactive | inactive |  |
| Cc1cc(C2(c3cc(C)c(O)cc3C)OS(=O)(=O)c3ccccc32)c(C)cc1O | inactive | inactive |  | -21.7% (inactive) and -18.4% (inactive) | inactive | inactive |  | inactive | inactive | 27.5 µM (active) and 24.5 µM (active) |  |
| C1COC(NC(C2CC2)C2CC2)=N1 |  | inactive | inactive | 5.02% (inactive) | inactive | inactive | inactive | inactive | inactive |  |  |
| CCN(CC)C(=S)SSC(=S)N(CC)CC | 155 nM (active) and 5.62 µM (active) and 84.9 nM (active) | 89.1 nM (active) and 13.4 µM (active) | 44.7 µM (active) |  |  | 50.1 µM (active) and inactive | 89.1 nM (active) | 158 nM (active) and 95.2 nM (active) | 0.1 µM (active) | inactive |  |
| CC(=O)O[C@]1(C(C)=O)CC[C@H]2[C@@H]3C[C@H](C)C4=CC(=O)CC[C@]4(C)[C@H]3CC[C@@]21C |  | 17.4 µM (active) | inactive |  | inactive | inactive | inactive | inactive | inactive |  | 19.5 µM (active) and 9.52 µM (active) |
| CC1COc2c(N3CCN(C)CC3)c(F)cc3c(=O)c(C(=O)O)cn1c23 (configuration not stated) | inactive |  |  |  | inactive | inactive |  | inactive | inactive |  |  |
| CC(C)CCOCc1ccccc1 |  | inactive | inactive | 2.97% (inactive) | inactive | inactive | inactive | inactive | inactive |  |  |
| COc1ccc(CCN(C)CCCC(C#N)(c2ccc(OC)c(OC)c2)C(C)C)cc1OC (configuration not stated) | inactive |  |  |  | inactive | inactive |  |  | 48.9 µM (active) |  |  |
| CC(C)(C)c1ccccc1 | inactive | inactive | inactive |  | inactive | inactive | inactive | inactive | inactive | inactive |  |
| CC(C)(C)c1ccc(O)c(C(C)(C)C)c1 | 24.4 µM (active) and 34.7 µM (active) | 34.5 µM (active) | 38.9 µM (active) |  | 21.8 µM (active) and 34.7 µM (active) | 48.8 µM (active) and 43.6 µM (active) |  | 48.8 µM (active) and 43.6 µM (active) | 48.8 µM (active) and 43.6 µM (active) | inactive |  |
| C/C=C/c1ccc(OCC)c(O)c1 | inactive | inactive | inactive |  | inactive | inactive | inactive | inactive | inactive | inactive |  |
| [Cl][In]([Cl])[Cl] | inactive | inactive | inactive |  | inactive | inactive | inactive | inactive | inactive | inactive |  |
| Cc1cccc2n[nH]nc12 | inactive | inactive | inactive |  | inactive | inactive and 38.9 µM (active) | inactive | inactive and 38.9 µM (active) | inactive | inactive |  |
